In PubChem BioAssay (NCI):
This is part of a sample that, as a whole, favours compounds with a hit. Of some 79,000 tested, about 15% had one in any assay. Values without a mark were called inactive. The source made the active and inactive calls. No stated cut-off is given here; in the data, active means growth inhibition above about 70%; inactive means the rest.

Assays:
[1] = NCI Yeast Anticancer Drug Screen. Data for the rad50 strain (AID 155);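 further: 0% = growth of vehicle-only cultures of the same strain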; details: S. cerevisiae rad50 strain growth inhibition; at 50.0 µM; stronger effect = higher value
In short: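 Growth of the mutant yeast was measured after compound exposure and referenced to vehicle-treated cultures.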

[2] = NCI Yeast Anticancer Drug Screen. Data for the mec2-1 strain (AID 157); details: S. cerevisiae mec2-1 strain, at 50.0 µM, stronger effect = higher value
In short: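 Mutant yeast (mec2-1) grown with compound; growth inhibition relative to vehicle control reported.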

[3] = NCI Yeast Anticancer Drug Screen. Data for the sgs1 mgt1 strain (AID 161);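 further: 0% = growth of cultures given vehicle only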; details: S. cerevisiae sgs1 mgt1 strain, at 50.0 µM, stronger effect = higher value
In short: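 Compounds are added to genetically altered yeast, and growth is compared with cultures given vehicle alone to give percent inhibition.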

[4] = NCI Yeast Anticancer Drug Screen. Data for the cln2 rad14 strain (AID 165);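 further: 0% = growth equal to vehicle treated cultures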; details: S. cerevisiae cln2 rad14 strain, at 50.0 µM, stronger effect = higher value
In short: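 Readout is yeast growth inhibition versus vehicle-treated controls, using a strain with cln2 and rad14 alterations exposed to compound.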

[5] = NCI Yeast Anticancer Drug Screen. Data for the bub3 strain (AID 167); details: S. cerevisiae bub3 mutant strain, at 50.0 µM, stronger effect = higher value
In short: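 Whole-cell yeast assay. The mutant strain was incubated with compounds, and growth inhibition was determined by comparison with vehicle-treated cells.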

[6] = NCI Yeast Anticancer Drug Screen. Data for the mlh1 rad18 strain (AID 175); details: S. cerevisiae mlh1 rad18 strain growth inhibition; at 50.0 µM; stronger effect = higher value
In short: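 Genetically defined yeast (DNA repair-deficient) exposed to compounds; growth inhibition determined relative to vehicle.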

Compound	growth inhibition [1]	growth inhibition [2]	growth inhibition [3] [%]	growth inhibition [4] [%]	growth inhibition [5] [%]	growth inhibition [6] [%]
CCOC(=O)C1C2(C)NC(=O)C1(Cc1ccccc1)c1ccc(O)cc1O2 (stereo not drawn)	4.05%	3.1%	-13.1	0.05	2.5	-1.05
O=P1(C(Cl)Cl)OCCCO1	-9.35%	10.7%	-2.65	-10.2	-0.15	-0.15
ClC1=C(Cl)C2(Cl)C3C(C4(Cl)C(Cl)=C(Cl)C3(Cl)C4(Cl)Cl)C2(Cl)C1(Cl)Cl (stereo not drawn)	-1.7%	-6.05%	9	-71	-2.4	-11.8
SCc1c(Cl)c(Cl)c(Cl)c(Cl)c1Cl.[Hg]	-7.65%	-24.9%	-15.5	-64.8	3.45	-28.1
N#CN1CC(C(=O)N2CCCCC2)C=C2c3cccc4[nH]cc(c34)CC21 (stereo not drawn)	9.5%	-10.8%	34.5	0.05	8.95	10.9
CCOC(CNCc1cccnc1)OCC	-20.7%	-10.6%	-23.6	5.9	-13.7	-17.3
c1ccc2cc(C3NCCc4[nH]cnc43)ccc2c1 (stereo not drawn)	4.65%	-7.6%	-6.7	2.85	-7.7	29.8
CCC1(Sc2ncnc3c2ncn3C2OC(CO)C(O)C2O)C(=O)NC(=O)NC1=O (stereo not drawn)	4.5%	2.7%	-7.95	16.9	-6.05	-7.2
CCCC[As](=O)(O)C(C)C	5%	9.25%	2.5	16	6.95	14.1
O=[N+]([O-])CCCCl	2.05%	-3.05%	-3.05	-7.95	1.85	2.35
[N-]=[N+]=Nc1nc2ccccc2c(N=[N+]=[N-])c1Cl	6.85%	-6.7%	5.6	31.9	5.45	9.45
Cc1cccc(C)c1OCC1=NCCN1	4.75%	14.3%	0.1	-55.6	5.5	-13.1
CC1C(c2ccccc2)OCCN1C (stereo not drawn)	-26.4%	-12.9%	-23.7	-7.5	-16.4	-32.2
O=P1(c2ccccc2)NC2CCCCC2N1 (stereo not drawn)	24.2%	-8.05%	-5.3	-87	-0.9	2.95
O=C1C2C(C(=O)N1c1ccc(O)cc1)C1(Cl)C(Cl)=C(Cl)C2(Cl)C1(Cl)Cl (stereo not drawn)	-0.45%	-11.8%	1.9	-0.1	-19.6	1
NC(Cc1cnc[nH]1)C(=O)NC(Cc1cnc[nH]1)C(=O)O (stereo not drawn)	-5.1%	9%	-1.5	10.6	4.45	7.6
CC(=O)NNC(=O)C(Cl)Cl	5.45%	-3.75%	8.45	8	4.15	25.4
CCOP(=O)(OCC)C(=C(Cl)Cl)C(Cl)Cl	82.6% (active)	85.2% (active)	8.75	37.6	-17.1	49.8
O=C1NC(=O)C(CCC(=O)c2ccc3ccccc3c2)C(=O)N1	-29.1%	-22.8%	-57.6	-10.8	-34.8	-25.8
[Cl][Pt][Cl].[NH-]NC(=O)c1ccncc1	8.65%	5.8%	-3.55	-17.1	2.35	-2
O=[N+]([O-])c1ccc(C#Cc2ccc(N(CCCl)CCCl)cc2)cc1	1.95%	-8.85%	7.5	-65.5	9.2	-3.95
CN(C)P1P(N(C)C)P(N(C)C)P1N(C)C (stereo not drawn)	-25.4%	9.75%	2.2	-58.7	-7.5	-1.2

Compound	growth inhibition [1]	growth inhibition [2]	growth inhibition [3] [%]	growth inhibition [4] [%]	growth inhibition [5] [%]	growth inhibition [6] [%]
CC12C(=O)C(C)(C(c3ccccc3)=C1c1ccccc1)C1(C#N)NC21C#N (stereo not drawn)	14.9%	2.65%	22.8	18.2	13.8	40
CC(=O)O[C@H]1CCC2[C@@H]3CCC4c5nonc5CC[C@]4(C)C3CC[C@@]21C (stereo partly drawn)	28.4%	5.55%	22.9	35.1	27.6	17.9
C[CH2][Sn]([c]1ccccc1)[c]1ccccc1	33.1%	39.2%	40.3	3.65	35.5	47.1
CC(C)(C)N1OC1C(Cl)(Cl)Cl (stereo not drawn)	-20.6%	-9.55%	-23	-18.3	-4.95	10.4
COc1ccc(/C=C/c2cc(OC)c3c(c2)OCO3)cc1O	4.4%	5.45%	-9.55	0.9	1.7	-7.75
COc1ccc(C(N)Cc2ccccc2)cc1 (stereo not drawn)	10.8%	3.15%	10.8	9.85	3.5	-2.35
CCC1(CC)COP(=S)(S)OC1	10.8%	-17.8%	-16.9	10.1	-3.5	-3.2
CC1NCCc2c1[nH]c1cc(O)ccc21 (stereo not drawn)	4.55%	-10.9%	5.5	-9.2	-21.5	3.1
CCCC(C)C1C(=O)N(C)C(=O)N(C)C1=O (stereo not drawn)	14.2%	-1%	11.4	9.9	-4.75	14.9
NCC(O)c1ccc2c(c1)OCO2 (stereo not drawn)	-48.8%	-12.7%	-11.3	-31.4	-1.4	-8.65
N=C(N)N1CCNc2ccccc2C1	14.9%	-10.2%	-7.3	28.8	-1.2	6.3
CSCCC(N)P(C)(=O)O (stereo not drawn)	-16.4%	-37.5%	-15.7	1.5	-46.1	-17.5
[C-]#[O+].[C-]#[O+].[C-]#[O+].[Ni].c1ccc([PH+](CC[PH+](c2ccccc2)c2ccccc2)CC[PH+](c2ccccc2)c2ccccc2)cc1	43.9%	38.5%	46.7	32.8	42.6	46.3
COP(=O)(O)NC(C)=O	13.7%	-23.9%	8.85	-64.5	9.45	-8.4
O=C1/C(=C\c2cc3ccccc3c3ccccc23)N2CCC1CC2	11.1%	-10.2%	-12	-7.35	-3.1	1
NCC1OC(OC2C(CO)OC(OC3C(O)C(N)CC(N)C3OC3OC(CN)C(O)C(O)C3N)C2O)C(N)C(O)C1O (stereo not drawn)	6.1%	2.3%	10.3	3	15.4	6.8
CNC1(c2ccccc2)CC1	24.9%	-12.2%	0.95	-60.9	15.2	-7.05
CCCCN(CCCC)CCc1ccccc1	19.6%	1.8%	8.45	17.8	30.4	17
CC1(C)C2=CC[C@H]3[C@@H]4CC[C@H](O)[C@@]4(C)CC[C@@H]3[C@@]2(C)CC[C@@H]1O	-2.6%	-16.4%	-4.75	-19.4	5.35	-3.15
O=[N+]([O-])c1ccc(Cl)c(Cl)c1	20.9%	-4.6%	-8.5	-37.5	-5	26.1
CC(C)N(C#N)C(C)C	16.6%	-0.75%	1.85	9.6	0.25	6.25
